Results published in PubChem BioAssay.
“And” between values parts separate entries of the source, which are not always exact repeats. Equal values may be shown once. The source made the active and inactive calls.

How the values were obtained:
[1] = optical density shifts of acrAB sulA E. coli – strain DRC41, OD650, 48 h, E. coli filamentation inducer project, primary screen (AID 1152); conditions: higher = more signal, called active from +8 up or from −8 down;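 further: E. coli MC1000 strain DRC41 lacking acrAB efflux pump and sulA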
[2] = probe aLefty1 binding on compound microarray – biochemical, small-molecule microarray, 635/667 nm fluorescence, primary screen (AID 1153); conditions: higher = more signal;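 further: score merges spot fluorescence with signal-to-noise ratio from the scanned slide images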
[3] = plasmodial surface anion channel blockers, osmotic lysis – cell-based, P. falciparum Indochina, OD700, 1 h, primary screen (AID 1154); conditions: P. falciparum Indochina infected RBC osmotic lysis, higher = more signal, called active from +8 up or from −8 down
[4] = plasmodial surface anion channel blockers, osmotic lysis – cell-based, P. falciparum Indochina, OD700, 2 h, primary screen (AID 1155);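 further: lysis reports solute entry through the parasite surface anion channel PSAC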; conditions: P. falciparum Indochina infected erythrocytes, higher = more signal, called active from +8 up or from −8 down
[5] = changes in parasitized red cell lysis, either direction – P. falciparum Indochina, OD700, 3 h, PSAC antagonist project, primary screen (AID 1156); conditions: P. falciparum-infected erythrocytes, osmotic lysis, higher = more signal, called active from +8 up or from −8 down
[6] = plasmodial surface anion channel blockers, osmotic lysis – cell-based, P. falciparum Indochina, OD700, 18 h, primary screen (AID 1157); conditions: P. falciparum Indochina infected erythrocytes, osmotic lysis OD700, 18 h; higher = more signal, called active from +8 up or from −8 down
[7] = S6 kinase pathway phospho-S6 level changes – cell-based, A549, cytoblot, luminescence, serum-stimulated, primary screen (AID 1158); conditions: 5 h, higher = more signal;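 further: serum-stimulated A549 lung adenocarcinoma cells; signal is phosphorylated S6 detected by cytoblot immunostaining with HRP secondary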
[8] = biological target: NADPH oxidase 2 (Homo sapiens) (UniProt P04839); test: compounds shifting NOX2 Amplex Red fluorescence – cell-based, HEK293-NOX2, PMA-stimulated, NOX inhibitor project, primary screen (AID 1159); conditions: 45 min, higher = more signal, called active from +8 up or from −8 down; further: test concentration not given here
[9] = biological target: NADPH oxidase 4 (Homo sapiens) (UniProt Q9NPH5); test: compounds shifting NOX4 Amplex Red fluorescence – cell-based, HEK293-NOX4, tetracycline-induced, NOX inhibitor project, primary screen (AID 1160); conditions: HEK293-NOX4, Amplex Red H2O2 fluorescence, 45 min; higher = more signal, called active from +8 up or from −8 down
[10] = biological target: NADPH oxidase 5 (Homo sapiens) (UniProt Q96PH1); test: compounds shifting NOX5 Amplex Red fluorescence – cell-based, HEK293-NOX5, NOX inhibitor project, primary screen (AID 1161); conditions: HEK293-NOX5, ionomycin, 45 min, higher = more signal
[11] = compound effects on lung adenocarcinoma cell viability – A549, calcein-AM fluorescence, 48 h, basal, profiling panel (AID 1162); conditions: higher = more signal; further: test concentration not given here
[12] = compound effects on differentiated 3T3-L1 adipocyte viability – cell-based, 3T3-L1 adipocytes, calcein-AM fluorescence, 48 h, basal, profiling panel (AID 1163); conditions: 3T3-L1 adipocytes viability, higher = more signal; further: test concentration not given here
[13] = compound effects on hepatocellular carcinoma cell viability – HepG2, calcein-AM fluorescence, 48 h, basal, profiling panel (AID 1164); conditions: higher = more signal; further: test concentration not given here
[14] = compound effects on multiple myeloma cell viability – MM1S, calcein-AM fluorescence, 48 h, basal, profiling panel (AID 1165); conditions: higher = more signal; further: test concentration not given here
[15] = calcein-AM signal in unstimulated myeloma cells – cell-based, calcein-AM fluorescence, 48 h, PK04 Diversity Set, profiling panel (AID 1166); conditions: RPMI8226 myeloma viability, higher = more signal;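 further: cells grown under basal conditions without added stimulus; test concentration not given here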
[16] = JC-1 mitochondrial signal, unstimulated HepG2 cells – cell-based, JC-1 fluorescence, 24 h, 100 nL compound, profiling panel (AID 1167); conditions: HepG2 mitochondrial potential, higher = more signal; further: test concentration not given here
[17] = JC-1 mitochondrial signal, unstimulated adipocytes – cell-based, JC-1 fluorescence, 3T3-L1 adipocytes, 24 h, 100 nL compound, profiling panel (AID 1168); conditions: JC-1 mitochondrial fluorescence, higher = more signal, called active from +8 up or from −8 down; further: test concentration not given here
[18] = JC-1 mitochondrial signal, unstimulated myeloma cells – cell-based, JC-1 fluorescence, RPMI8226, 24 h, 100 nL compound, profiling panel (AID 1169); conditions: JC-1 mitochondrial potential fluorescence, higher = more signal; further: test concentration not given here
[19] = JC-1 mitochondrial signal, unstimulated MM1S myeloma – cell-based, JC-1 fluorescence, 24 h, 100 nL compound, profiling panel (AID 1170); conditions: MM1S mitochondrial potential, higher = more signal; further: test concentration not given here
[20] = resazurin metabolic signal in A549 cells – cell-based, resazurin fluorescence, 24 h, PK04 Diversity Set, profiling panel (AID 1171); conditions: A549 viability, higher = more signal, called active from +8 up or from −8 down; further: test concentration not given here

Sequence of NADPH oxidase 2 (Homo sapiens) (P04839 whole entry, looked up): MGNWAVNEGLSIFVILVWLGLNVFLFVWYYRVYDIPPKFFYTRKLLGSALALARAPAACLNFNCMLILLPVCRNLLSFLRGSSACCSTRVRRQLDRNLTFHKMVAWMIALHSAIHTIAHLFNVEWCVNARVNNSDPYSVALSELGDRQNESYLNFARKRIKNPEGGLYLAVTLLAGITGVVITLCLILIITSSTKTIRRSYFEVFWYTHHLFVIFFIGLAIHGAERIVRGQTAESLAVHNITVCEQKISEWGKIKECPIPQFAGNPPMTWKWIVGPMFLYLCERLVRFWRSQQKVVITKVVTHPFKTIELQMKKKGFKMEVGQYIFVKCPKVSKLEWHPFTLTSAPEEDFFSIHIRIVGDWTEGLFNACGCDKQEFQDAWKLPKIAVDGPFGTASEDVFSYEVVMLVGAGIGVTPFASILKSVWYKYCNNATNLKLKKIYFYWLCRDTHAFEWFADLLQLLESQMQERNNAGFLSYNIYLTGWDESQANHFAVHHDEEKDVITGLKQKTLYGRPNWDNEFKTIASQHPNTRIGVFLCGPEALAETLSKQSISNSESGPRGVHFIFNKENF
Sequence of NADPH oxidase 5 (Homo sapiens) (Q96PH1 whole entry, looked up): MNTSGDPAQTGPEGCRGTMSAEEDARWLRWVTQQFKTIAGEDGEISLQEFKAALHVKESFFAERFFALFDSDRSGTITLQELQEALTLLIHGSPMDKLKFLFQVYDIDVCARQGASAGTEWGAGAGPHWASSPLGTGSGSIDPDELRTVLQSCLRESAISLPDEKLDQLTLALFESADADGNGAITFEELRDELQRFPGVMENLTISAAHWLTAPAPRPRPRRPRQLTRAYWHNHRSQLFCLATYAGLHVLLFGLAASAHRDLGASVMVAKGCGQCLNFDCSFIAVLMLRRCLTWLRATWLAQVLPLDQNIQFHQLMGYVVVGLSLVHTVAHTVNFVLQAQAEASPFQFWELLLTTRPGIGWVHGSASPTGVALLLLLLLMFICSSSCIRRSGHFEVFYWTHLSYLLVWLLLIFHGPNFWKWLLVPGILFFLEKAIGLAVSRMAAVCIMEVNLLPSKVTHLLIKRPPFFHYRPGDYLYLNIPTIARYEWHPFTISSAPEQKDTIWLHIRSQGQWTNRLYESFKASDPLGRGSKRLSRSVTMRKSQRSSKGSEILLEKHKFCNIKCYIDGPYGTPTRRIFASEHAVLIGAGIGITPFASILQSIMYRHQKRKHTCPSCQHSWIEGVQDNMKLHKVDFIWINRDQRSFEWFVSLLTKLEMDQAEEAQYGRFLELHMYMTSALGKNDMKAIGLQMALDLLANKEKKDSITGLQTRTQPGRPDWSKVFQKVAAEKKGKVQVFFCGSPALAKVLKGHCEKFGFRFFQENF
Sequence of NADPH oxidase 4 (Homo sapiens) (Q9NPH5 whole entry, looked up): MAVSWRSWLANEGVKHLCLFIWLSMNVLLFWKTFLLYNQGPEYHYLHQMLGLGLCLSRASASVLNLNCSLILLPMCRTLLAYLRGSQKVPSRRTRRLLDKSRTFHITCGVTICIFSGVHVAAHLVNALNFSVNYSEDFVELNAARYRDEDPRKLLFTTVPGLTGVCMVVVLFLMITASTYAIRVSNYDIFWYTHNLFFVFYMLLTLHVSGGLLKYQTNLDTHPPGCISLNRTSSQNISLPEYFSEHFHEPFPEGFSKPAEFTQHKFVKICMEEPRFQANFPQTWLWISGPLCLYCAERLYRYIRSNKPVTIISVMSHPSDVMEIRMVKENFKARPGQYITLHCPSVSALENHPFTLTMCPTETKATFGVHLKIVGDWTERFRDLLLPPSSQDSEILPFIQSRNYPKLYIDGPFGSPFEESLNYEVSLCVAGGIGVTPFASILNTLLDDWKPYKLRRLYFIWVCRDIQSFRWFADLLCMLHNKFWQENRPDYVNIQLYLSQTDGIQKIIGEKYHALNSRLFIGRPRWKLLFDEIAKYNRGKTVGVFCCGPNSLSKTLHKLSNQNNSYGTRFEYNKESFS

Row | SMILES | z-score [1] | composite z-score [2] | z-score [3] | z-score [4] | z-score [5] | z-score [6] | z-score [7] | z-score [8] | z-score [9] | z-score [10] | z-score [11] | z-score [12] | z-score [13] | z-score [14] | z-score [15] | z-score [16] | z-score [17] | z-score [18] | z-score [19] | z-score [20]
1 | C[N+](C)(C)CCCCNC(=O)[C@@H]1C[C@@H]2C(=O)N[C@@H](CCCC[N+](C)(C)C)C(=O)N2[C@@H]1c1cccc(OCCO)c1 | 0.185 (inactive) and 0.394 (inactive) | -0.144 and 0.167 | 1.5 (inactive) and 1.02 (inactive) | 0.77 (inactive) and -0.108 (inactive) | -1.61 (inactive) and -1.45 (inactive) | 0.252 (inactive) and -0.0932 (inactive) | -0.519 and -0.437 | -2.1 (inactive) and -1.99 (inactive) | -2.58 (inactive) and -1.13 (inactive) | -1.28 and -0.837 | 0.901 and 1.05 | 0.462 and -0.276 | -0.517 and 0.473 | -0.531 and -0.212 | -0.719 and -0.495 | 0.0138 and 1.44 | -0.393 (inactive) and 0.547 (inactive) | 0.352 and -0.897 | -0.218 and 0.26 | -0.375 (inactive) and -0.0246 (inactive)
2 | CCOC(=O)CCN1C(=O)[C@H]2[C@H]3[C@H](O)[C@H](O)CC(=NNC(=O)OCC)[C@@H]3CC[C@H]2C1=O | 0.542 (inactive) | -0.193 | -0.48 (inactive) | 0.189 (inactive) | -0.602 (inactive) | -0.0634 (inactive) | -0.494 | -0.489 (inactive) | 0.916 (inactive) | 0.754 | 0.241 | -0.0796 | 0.076 | -0.847 | -0.314 | -0.566 | -0.541 (inactive) | 0.209 | -0.479 | -0.453 (inactive)
3 | COC(=O)C1=C(C)N(Cc2ccccc2)[C@]23O[C@](C(=O)OC)(C(=O)N2[C@@H]1c1ccccc1)[C@H]1CCCC(=O)[C@H]13 | 0.0211 (inactive) and -0.587 (inactive) | -0.0559 and 0.101 | 1.12 (inactive) and 0.466 (inactive) | 0.314 (inactive) and 0.0982 (inactive) | 0.0988 (inactive) and 0.882 (inactive) | 0.0037 (inactive) and -1.37 (inactive) | -0.0731 and 2.28 | -2.97 (inactive) and -0.233 (inactive) | 0.743 (inactive) and 0.178 (inactive) | 0.244 and -0.624 | 0.144 and -0.51 | 0.474 and 0.827 | -0.336 and -0.818 | -3.25 and -1.15 | -1.18 and -0.337 | 0.662 and 0.827 | 1.33 (inactive) and 0.966 (inactive) | -0.736 and 0.0334 | 0.291 and -0.342 | 0.207 (inactive) and -0.277 (inactive)
4 | COC(=O)C1=C(C)N(Cc2ccccc2)C2=C(C(=O)c3ccccc3)[C@H](c3ccccc3)[C@@](O)(C(=O)OC)C(=O)N2[C@@H]1c1ccccc1 | 0.809 (inactive) and 0.498 (inactive) | -0.234 and -0.168 | 1.74 (inactive) and 0.552 (inactive) | 0.852 (inactive) and 0.417 (inactive) | -0.326 (inactive) and -0.171 (inactive) | 0.442 (inactive) and 0.39 (inactive) | 0.533 and -0.266 | 1.06 (inactive) and 0.0122 (inactive) | 0.59 (inactive) and -0.238 (inactive) | 1.59 and 0.157 | 0.369 and 0.44 | -0.154 and -0.936 | 0.217 and 1.26 | -0.317 and 0.332 | -1.15 and 0.0491 | 1.33 and 2.03 | -0.393 (inactive) and -1.16 (inactive) | -0.639 and -0.349 | 0.573 and -0.514 | 1.39 (inactive) and -0.344 (inactive)
5 | C=CCN(CCCCC)C(=O)C1N(c2ccc(CCO)cc2)C(=O)C2C(C(=O)O)C3C=CC21O3 (stereo not given) | -0.202 (inactive) and 0.216 (inactive) | -0.0099 and 0.0736 | 1.47 (inactive) and 1.68 (inactive) | 0.351 (inactive) and 0.438 (inactive) | -0.148 (inactive) and -0.54 (inactive) | 0.0385 (inactive) and 0.356 (inactive) | 1.15 and 0.435 | 1.21 (inactive) and 0.745 (inactive) | 0.564 (inactive) and 0.124 (inactive) | 0.698 and 0.836 | -0.0277 and -0.611 | -0.0076 and 0.226 | -0.97 and 0.288 | 0.867 and 0.199 | -0.322 and -1.02 | -0.587 and -1.1 | -0.545 (inactive) and -0.407 (inactive) | 0.647 and 0.562 | 0.743 and 0.912 | -0.792 (inactive) and -0.842 (inactive)
6 | C=CCN(CCCC)C(=O)C(c1cccs1)N(C(=O)/C=C\C(=O)O)c1c(Cl)cccc1CO (stereo not given) | 0.518 (inactive) and 0.0558 (inactive) | -0.148 and -0.0099 | 0.111 (inactive) and 0.897 (inactive) | -0.0165 (inactive) and -0.14 (inactive) | -0.38 (inactive) and 0.0904 (inactive) | 0.113 (inactive) and 0.283 (inactive) | 1.21 and 0.596 | 0.148 (inactive) and 0.256 (inactive) | -0.319 (inactive) and -0.507 (inactive) | 0.16 and 0.227 | -0.163 and -0.667 | 0.441 and 0.526 | -0.934 and -0.809 | 1.43 and 1.51 | -0.097 and -0.435 | -0.25 and -0.417 | -0.96 (inactive) and 0.0799 (inactive) | 0.819 and 1.04 | -0.153 and -0.712 | -0.352 (inactive) and 0.397 (inactive)
7 | CC(C)CCN1CCc2nc(-c3ccccc3)c3c(c2C1)CO[C@@H](C)C3 | 0.842 (inactive) | 0.173 | 0.253 (inactive) | 0.145 (inactive) | -0.895 (inactive) | 0.0992 (inactive) | -0.768 | 1.12 (inactive) | 0.461 (inactive) | 0.427 | -0.0742 | -0.626 | 1.15 | -1.18 | 0.0677 | 0.361 | -0.395 (inactive) | -0.173 | 0.324 | -0.191 (inactive)
